# Pf Dd2 inh: qHTS Primary assay for Inhibitors of Plasmodium falciparum Dd2 growth in vitro. Potency, µM (top dose mostly 28.9 µM), for the others: at the top dose activity, negative = inhibition, usual class: inhibitors. AID 1347417, 2020. 120,000 tested, 4.3% active. P. falciparum Dd2 growth, SYBR Green, 72 h; active = well fitted inhibition curve with a large enough effect;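 note: plate controls were DMSO vehicle for no effect and reference drug for full effect; nearly all actives have a fitted effect of over 65% in size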
#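 Infected erythrocytes (Dd2, 0.3% parasitemia, 2.5% hematocrit final) are added to compound in RPMI-1640/Albumax II medium, grown 72 h at 37C in low oxygen, then lysed with saponin/Triton-X containing SYBR Green and read by fluorescence.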
# Active calls of the source: *; i = inactive; [ ] = another dose, or the depositor's remark. This excerpt belongs to a sample that is enriched for hits. Potency is the fitted concentration of half-maximal effect.
SMILES,Pf Dd2 inh
CC(C)NC(=O)N1CCC2(CC1)NCCc1c2[nH]c2ccccc12,i
CCN(C1CCOCC1)C1CN(C(=O)c2nccn2C)C1,8%
CC(C)(C)c1coc([C@@H]2COCCN2Cc2ccccc2F)n1,i
CCc1ccc2oc(-c3cccc(NC(=O)c4ccc(-c5cccc([N+](=O)[O-])c5)o4)c3)nc2c1,2µM*
CCc1ccc(CN(C)C(C(=O)O)c2c(OC)cccc2OC)nc1 (stereo not given),-15%
Cc1ccc(C(=O)N2CCN(c3nnc4cccc(C)n34)CC2)cc1F,i
COc1ccc(NC(=O)c2c(NCc3sccc3C)sc3c2CCCCC3)c(OC)c1,13µM*
Cc1ncsc1CN1CCCN(S(C)(=O)=O)C(c2ccccc2)CC(=O)NCC1 (stereo not given),0%
COc1ccc(-c2cc(-c3cccc(O)c3)cn3cncc23)cc1,1.3µM*
CCn1cc(S(=O)(=O)c2ccc(OC)cc2)c(=O)c2cc(F)c(N3CCCCCC3)cc21,-24%
Cc1ccc(C(=O)N2CC(Oc3ccc(F)c(C)c3)C2)cc1,i
O=C(c1ccc2c(c1)OCO2)N1CCC2(CC1)COc1ccccc1CN2,1.3µM*
CCOc1ccc(NC(=O)C(CC)n2c(=O)c(-c3ccccc3NC(C)=O)nc3ccccc32)cc1 (stereo not given),-8%
CS(=O)(=O)N1CCCC1C(=O)Nc1ccc(-c2cccc(F)c2)cc1 (stereo not given),-1%
O=C(c1ccsc1)N1CCCC(n2cc(-c3nc(C4CC4)no3)nn2)C1 (stereo not given),i
COc1cc(OC)cc(C(=O)Nc2ccc3c(c2)n(C)c(=O)c(=O)n3C)c1,24%
CCCNc1cc(N2CCC(CCC(=O)N3CCN(c4ccccc4F)CC3)CC2)ncn1,11µM*
COC(=O)c1ccccc1N(C)S(=O)(=O)c1cc2c3c(c1)CC(=O)N3CCC2,7.9µM*
Cc1cccc(-c2nocc2CCC(=O)NCc2cccs2)c1,i
COCCN1C(=O)c2ccccc2C(C(=O)NCc2ccccc2F)C12CCCCC2 (stereo not given),-25%
COCCOC1CCOC2(CCN(C(=O)c3ccc(OC)c(OC)c3)CC2)C1 (stereo not given),i
Cc1ccccc1CC(=O)N1CCN(C(=O)c2nnn3c2COC(c2ccc(Cl)cc2)C3)CC1 (stereo not given),-5%
CN1C[C@@H]2CCCN3CCC[C@@H]([C@H]23)[C@H]1CCCC(=O)Nc1ccc2c(c1)OCCO2,i
CCOc1ccc(NC(=O)c2cc(S(=O)(=O)NC3CCCC3)ccc2F)cc1,-18%
Cc1cc(C(=O)N2CCCn3ccnc3C2c2cnn(C)c2)n[nH]1 (stereo not given),0%
SMILES,Pf Dd2 inh
CCC1c2nccn2CCCN1C(=O)CCn1cccn1 (stereo not given),-8%
O=C(CCCc1ccccc1)NCCc1noc(-c2cccnc2)n1,i
CN1CCC2(CC1)CCN(Cc1ccc(OCC(O)CN3CCCCC3)cc1)C2 (stereo not given),-13%
CC(C)=CCn1c(-c2cc(C)oc2C)cn2cc(C(=O)N[C@@H](C)C(N)=O)nc2c1=O,-7%
COc1ccc(C(=O)NC2CCN(C(=O)N3CC4CC(C3)[C@H]3CCCC(=O)N3C4)CC2)c(OC)n1 (stereo not given in full),5µM*
C[C@@H]1C(=O)O[C@H]2[C@H]1CC[C@@]1(C)Cc3sc(NCc4ccccc4)nc3[C@@H](C)[C@H]21,-18%[44.1 µM]
Clc1ccc(Nc2ncc(-c3cccnc3)c3c2OCC3)cc1,10µM*
CCc1nc2ccc(C(=O)N3CCN(c4ccccc4)CC3)cc2nc1CC,6.3µM*
O=C(NCCCn1ccnc1)c1nc(-c2ccccc2)cc2[nH]ccc12,11µM*
COc1cc(NC(=O)NC[C@H]2O[C@@H](CO)[C@@H](O)[C@H]2N2CCN(c3ccccc3)CC2)cc(OC)c1,i
C=CCn1cc2c3c(cccc31)[C@H](CC(C)C)N[C@H](C(=O)NCCCN1CCCC1=O)C2,i
O=C(c1ccccc1OC(F)(F)F)N1CCC2(CC1)CC(O)CCO2 (stereo not given),20%
CC(C)c1nc2c(c(-c3ccc(O)cc3)n1)CCN(C(=O)c1ccccc1Cl)CC2,i
Fc1ccc(Cn2ccnc2-c2ccccn2)c(Cl)c1,-16%
CCCn1ccc2sc(C)c(C(=O)NCc3ccc(F)cc3)c2c1=O,-9%
O=C(NC1CCCCC1)[C@@H]1C[C@@H](O)CN1C1CCN(C(=O)C2CCOCC2)CC1,-2%
CN1CCN(c2nc3c(c(=O)[nH]2)CCN(Cc2cc(Cl)ccc2F)CC3)CC1,74%[5.79 µM]
COC(=O)c1c(NC(C)=O)c2cc(NC(C)CC(C)(C)O)cnc2n1CCC(C)C (stereo not given),-17%
O=C1CCN(S(=O)(=O)c2ccccc2)CCCN(Cc2cccc3[nH]ccc23)CCN1,7.9µM*
CCCNC(=O)N1CCC(Cn2c(C)cnc2C2CCOCC2)CC1,-5%
N#Cc1ccccc1CN1CCNc2nc(CN3CCN(CCO)CC3)n(Cc3ccccc3)c2C1=O,i
Cn1ccnc1CN1CCCC12CCN(c1ccc(C(F)(F)F)cn1)CC2,i
COc1ccc(/C=C/C(=O)Nc2ccc(C)cc2)cc1,-29%
C=Cc1ccc(Cn2c(C(=O)O)c(CNC3CCCCC3)c3ccc(OC)cc32)cc1,11µM*
Cc1cccc(-c2ccc3c(c2)C(=O)N2CC[C@H](NC(=O)CCC(=O)O)[C@H]2C(=O)N3)c1C,i
SMILES,Pf Dd2 inh
COc1ccc(-c2cn(C)c(=O)n3cc(COc4ccccc4)nc23)c(C(F)(F)F)c1,i
Cc1nn(-c2ccccc2)c2nc(C3CC3)cc(C(=O)Nc3cccc(F)c3)c12,10µM*
O=C1COCC2(CN1Cc1c(F)cccc1Cl)CN(c1ccc(C(F)(F)F)cn1)C2,i
CCOc1cc(C2c3c(oc4ccccc4c3=O)C(=O)N2Cc2ccc(OC)cc2)ccc1O (stereo not given),-5%
CCN1c2cc(C(=O)Nc3ccccc3)ccc2C(=O)N2CCCCCC21 (stereo not given),-4%
Cc1ccc2c(C)c(C(=O)N(C)CCOc3ccccc3)oc2c1C,10%
Cc1nn(CCO)cc1CN1CCC2(CC1)C(C(=O)O)CC(=O)N2C (stereo not given),-11%
O=C(CSc1nc2ccccc2nc1Cc1ccccc1)N1CCN(c2ccccc2)CC1,44%
COc1ccc(-c2nc(C(=O)NC3CC3)n3ccccc23)cc1,11µM*
O=C(C1CC1)N1CCc2cc(Br)cc(S(=O)(=O)N3CCN(c4cccc(Cl)c4)CC3)c21,-7%
CCCCNc1ncc(C(=O)O)c(C)n1,7%
CC(C)N1CCCC2(CCN(C(=O)c3cccc4nccnc34)C2)C1=O (stereo not given),-16%
Cc1ccccc1CN1C(=O)c2ccccc2Sc2ccc(C(=O)O)cc21,13%
COCCN1C(=O)[C@@H]2C[C@@H](CN2Cc2ccc3ccccc3n2)Oc2ccccc21,-10%[44.1 µM]
Cc1cc(C)c([S+](=O)([O-])c2nnn3c2nc(NCc2ccncc2)c2ccccc23)c(C)c1,2.2µM*
Cc1cccc(N2CCN(C(=O)c3ccc4c(c3)N(Cc3cccc(Cl)c3)C(=O)c3ccccc3S4=O)CC2)c1C (stereo not given),-7%
Cc1ccc(C(=O)Nc2ccc(F)cc2)cc1S(=O)(=O)N1CCOCC1,i
COC(=O)CC(=O)CSc1nc2cc(C(=O)NCC(C)C)ccc2c(=O)n1CCc1ccccc1,11µM*
CC(=O)Nc1ccc(S(=O)(=O)Nc2nc3n(n2)C(c2ccccc2)C=C(c2ccc(Cl)cc2)N3)cc1 (stereo not given),13%
